Measurements published in the supplement of paper PMC10681739.

These sequences were tested against T1, ETS1 (UniProt P14921) (assay: ETS1 binding intensity (PBM fluorescence), ETS1 alone (arbitrary fluorescence units); higher = stronger binding). Conditions: ETS1 concentration 1 nM; RUNX1 concentration 0 nM.
T1 sequence: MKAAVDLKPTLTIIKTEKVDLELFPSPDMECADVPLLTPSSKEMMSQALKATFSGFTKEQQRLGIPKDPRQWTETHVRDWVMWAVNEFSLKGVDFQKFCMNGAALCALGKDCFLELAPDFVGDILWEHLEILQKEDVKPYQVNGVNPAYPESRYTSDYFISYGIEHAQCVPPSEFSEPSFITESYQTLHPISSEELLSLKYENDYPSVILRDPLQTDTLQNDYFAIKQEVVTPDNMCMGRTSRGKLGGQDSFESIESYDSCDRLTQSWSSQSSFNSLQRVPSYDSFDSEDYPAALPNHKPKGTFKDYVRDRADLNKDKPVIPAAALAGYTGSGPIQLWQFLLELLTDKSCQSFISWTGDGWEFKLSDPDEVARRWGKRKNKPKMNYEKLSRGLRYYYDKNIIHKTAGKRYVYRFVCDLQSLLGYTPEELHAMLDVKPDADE
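For RUNX1 binding intensity (PBM fluorescence), RUNX1 alone in this document: Full-length recombinant human RUNX1 bound to double-stranded 36-bp genomic probes on a high-density microarray, scored as Alexa488 fluorescence per spot via anti-RUNX1 antibody, median of four replicate spots.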

Point of comparison: CAGTGACAGGAAGTGGTTCAGCGGTTGTTTAGGGCT, ETS1 binding intensity 7680. Against it:
- GTCTTTCACTCCACTTCCGCCCCCACAAAACATACA — lower, 2850
- GACTGGTTTCCTGGTTTTGATGTGGTTTAGAGAAAA — lower, 504
- CTTTAAGGAGGCGGAAAAGTTAACCGCGATGGGCAG — lower, 533
- GAGACTTTCGCTTCCGGCTGCCGCAGGCGCTTCGCT — lower, 1830
- GACTCCCTCAGCGGATGCGGGTGCTGCTGCTGCTGC — lower, 1290
- GGCTGCAGGAAGTGGGAAGGTGTGGCTTTGAGTCTC — lower, 1830
- AAAGTAGGTCCGGTCCGCGGGTGCGGTCGGGCATGC — lower, 427
- AGGCTCATTTCCTGTTTTCATGTGGTTTAGAGAAAA — lower, 2630
- GCCACACAGGCAGGAAAGCCACAGCCCACGTCTCCG — lower, 471
- AGCGGCTGCACAGGAAGTTGGTTTTCACAAAGGCAA — lower, 5520
- TTTCTGACTTCCTGTGTGCTTCAGAAACCTCAATGA — lower, 2020
- GACCTGCCTTCCGGCCTCCGTCACATGACCGCACAG — lower, 556
- CCCGCTGTCACTTCCTGCTTCCCTCCCGCACACGTG — lower, 2700
- ACAGATAGTGATATCCTGTGGTCAATTCCCTCCCCT — lower, 949
- GAGGGCTGCTTCCTGCTCTGTGGAGGCCGCAGCGGG — lower, 555
- CCAACACAGGAAATAATTTGAAACCACAATCAGAAA — lower, 1270
- ACGGTGTGTCTCATTTCCTGTGGGTAACAGGCACCA — lower, 2120
- TAACTACTTCCTTTTACTATCTACCACAATTTAATT — lower, 516
- TCAAGAAAACAGGAAACTCTCAAAACCAAGTTCTGA — lower, 1430
- TGGAAGGCCGGAAAAGGTTTACCACCACACTCCGGT — lower, 1850
- GACATCCAGGAAGTGGTGAGAAACCACGTGTGTGTT — lower, 1630
- AATGGGCTTGGTTTCCTGTGGGTTTGTAGCTTTGTA — lower, 519
- GCAGGCGGAGCTTGAGGAAACCGCAGATAAGTTTTT — lower, 463
- CTCCAGGGACAACCCGGAAACCACATTGCCCAGCGT — lower, 2230
- TGTCCGCACCCCACTTCCGCCCCGCAGAGGGCAACG — lower, 2960
- ACAGACCAGGGGATTTCCTGTGGGTGGAGTCCTCAG — lower, 859
- CCCACTTCCTGTCTGCTTCCCTCCACCGCTCAGACC — lower, 2890
- AGGCAGCACAGGAAGTTATAACCACATGTACACTTG — lower, 3790
- TTGGTCAGGATGTGGCTGAAGAAGCCACAAGAAAAA — lower, 796
- AGTTGTGTTTTAGGATGTGGTCAAAGCCCAACAGAG — lower, 581
- TTCGGATTCCCGGAAGAACCCGCAGCAGCTCCCAGG — lower, 792
- CCGAGCTTAACGACATCCTGCGGCTCAGCGTGGAGG — lower, 435
- TCTCTACTTCCCATTATTTCTGTGGTTAATTTCACC — lower, 369
- GCCTGTCGCAGGAACGGAAGTGGTTACGGCCCTAGT — higher, 8480
- ACCCCGGAAGTGTGGGCGCGGCTGCGGTTTAACCCG — lower, 2640
- TGTTTTCGCTCTTCCTGGCCTTGCGGGCAGCCAGGA — lower, 390
- CCCTGAGCACTTCCCCGTAAGGCTGCGGTGCACGGG — lower, 337
- AGCACCCGGAAGTCGGAGCTGCGCACGCACCGCGGG — lower, 2180
- GGGGCTCCGCAGGAAGTAGGGCTCCCACAACTTTGC — lower, 2970

These sequences were tested against RUNX1 (UniProt Q01196) (assay: RUNX1 binding intensity (PBM fluorescence), RUNX1 alone (arbitrary fluorescence units); higher = stronger binding). Conditions: RUNX1 concentration 2 nM; ETS1 concentration 0 nM.
Sequence of RUNX1 (Q01196 whole entry): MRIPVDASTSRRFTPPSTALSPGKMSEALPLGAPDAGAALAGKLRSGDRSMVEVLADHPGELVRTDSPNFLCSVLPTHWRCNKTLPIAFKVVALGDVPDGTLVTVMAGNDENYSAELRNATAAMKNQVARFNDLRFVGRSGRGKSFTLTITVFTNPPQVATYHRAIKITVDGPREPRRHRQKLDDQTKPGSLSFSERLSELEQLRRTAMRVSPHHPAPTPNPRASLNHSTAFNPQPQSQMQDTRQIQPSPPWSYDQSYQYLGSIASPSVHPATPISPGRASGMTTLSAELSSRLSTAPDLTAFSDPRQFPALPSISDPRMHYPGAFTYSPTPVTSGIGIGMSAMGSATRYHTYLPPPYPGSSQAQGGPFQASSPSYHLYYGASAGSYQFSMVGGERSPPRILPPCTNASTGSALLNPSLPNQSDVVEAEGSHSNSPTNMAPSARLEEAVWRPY
Experimental: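 Cooperative gcPBM on 36-bp genomic probes with neighbouring ETS1 and RUNX1 sites. Recombinant human RUNX1 (2 nM) was incubated alone or with ETS1 (25 nM) and detected with anti-RUNX1 antibody plus Alexa488 secondary. Values are medians over 4 replicate spots; the RUNX1+ETS1 data were normalised to the RUNX1-only data. The probes sit in constant array flanks that are not printed.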

Point of comparison: GAGACTTTCGCTTCCGGCTGCCGCAGGCGCTTCGCT, RUNX1 binding intensity 710. Against it:
- GTCTTTCACTCCACTTCCGCCCCCACAAAACATACA — higher, 6600
- GACTGGTTTCCTGGTTTTGATGTGGTTTAGAGAAAA — higher, 1080
- CTTTAAGGAGGCGGAAAAGTTAACCGCGATGGGCAG — higher, 996
- GACTCCCTCAGCGGATGCGGGTGCTGCTGCTGCTGC — higher, 743
- GGCTGCAGGAAGTGGGAAGGTGTGGCTTTGAGTCTC — higher, 755
- AAAGTAGGTCCGGTCCGCGGGTGCGGTCGGGCATGC — lower, 686
- AGGCTCATTTCCTGTTTTCATGTGGTTTAGAGAAAA — higher, 1320
- GCCACACAGGCAGGAAAGCCACAGCCCACGTCTCCG — higher, 867
- AGCGGCTGCACAGGAAGTTGGTTTTCACAAAGGCAA — lower, 658
- TTTCTGACTTCCTGTGTGCTTCAGAAACCTCAATGA — higher, 830
- GACCTGCCTTCCGGCCTCCGTCACATGACCGCACAG — higher, 1110
- CCCGCTGTCACTTCCTGCTTCCCTCCCGCACACGTG — higher, 1920
- ACAGATAGTGATATCCTGTGGTCAATTCCCTCCCCT — higher, 1030
- GAGGGCTGCTTCCTGCTCTGTGGAGGCCGCAGCGGG — lower, 682
- CCAACACAGGAAATAATTTGAAACCACAATCAGAAA — higher, 1290
- ACGGTGTGTCTCATTTCCTGTGGGTAACAGGCACCA — higher, 935
- TAACTACTTCCTTTTACTATCTACCACAATTTAATT — higher, 1620
- TCAAGAAAACAGGAAACTCTCAAAACCAAGTTCTGA — higher, 773
- TGGAAGGCCGGAAAAGGTTTACCACCACACTCCGGT — higher, 791
- CAGTGACAGGAAGTGGTTCAGCGGTTGTTTAGGGCT — higher, 892
- GACATCCAGGAAGTGGTGAGAAACCACGTGTGTGTT — higher, 747
- AATGGGCTTGGTTTCCTGTGGGTTTGTAGCTTTGTA — higher, 899
- GCAGGCGGAGCTTGAGGAAACCGCAGATAAGTTTTT — higher, 9080
- CTCCAGGGACAACCCGGAAACCACATTGCCCAGCGT — higher, 982
- TGTCCGCACCCCACTTCCGCCCCGCAGAGGGCAACG — higher, 890
- ACAGACCAGGGGATTTCCTGTGGGTGGAGTCCTCAG — lower, 676
- CCCACTTCCTGTCTGCTTCCCTCCACCGCTCAGACC — higher, 1890
- AGGCAGCACAGGAAGTTATAACCACATGTACACTTG — higher, 781
- TTGGTCAGGATGTGGCTGAAGAAGCCACAAGAAAAA — higher, 769
- AGTTGTGTTTTAGGATGTGGTCAAAGCCCAACAGAG — higher, 910
- TTCGGATTCCCGGAAGAACCCGCAGCAGCTCCCAGG — higher, 789
- CCGAGCTTAACGACATCCTGCGGCTCAGCGTGGAGG — higher, 792
- TCTCTACTTCCCATTATTTCTGTGGTTAATTTCACC — higher, 10400
- GCCTGTCGCAGGAACGGAAGTGGTTACGGCCCTAGT — higher, 830
- ACCCCGGAAGTGTGGGCGCGGCTGCGGTTTAACCCG — higher, 2220
- TGTTTTCGCTCTTCCTGGCCTTGCGGGCAGCCAGGA — higher, 1060
- CCCTGAGCACTTCCCCGTAAGGCTGCGGTGCACGGG — higher, 871
- AGCACCCGGAAGTCGGAGCTGCGCACGCACCGCGGG — higher, 751
- GGGGCTCCGCAGGAAGTAGGGCTCCCACAACTTTGC — lower, 664
